NPC1 prom act: activates the NPC1 promoter. Huh7 NPC1 promoter luciferase reporter, 24 h. 320,000 tested, 2.4% active. Potency, µM (titrated, usually from 9.22 µM), for the others: top-dose activation, usual class: activators; also: % of control where 0% means no effect; nearly all actives have a fitted effect of over 60% in size
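NPC1 promoter–luciferase Huh7 cells; 24 h compound; luminescence.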
FLuc counter: counter-screen for miR-21 project: firefly luciferase inhibitors or activators; purified FLuc, Km substrates, luminescence inhibition; Potency, µM (series often up to 57.5 µM), for the others: at the top dose activity change, negative = inhibition, most hits filed as inhibitors; 360,000 tested, 6.9% active; AID 588342;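 also: plate controls were vehicle for no effect and reference inhibitor for full effect; nearly all actives have a fitted effect of over 55% in size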
Target sequence (P08659 whole entry, looked up): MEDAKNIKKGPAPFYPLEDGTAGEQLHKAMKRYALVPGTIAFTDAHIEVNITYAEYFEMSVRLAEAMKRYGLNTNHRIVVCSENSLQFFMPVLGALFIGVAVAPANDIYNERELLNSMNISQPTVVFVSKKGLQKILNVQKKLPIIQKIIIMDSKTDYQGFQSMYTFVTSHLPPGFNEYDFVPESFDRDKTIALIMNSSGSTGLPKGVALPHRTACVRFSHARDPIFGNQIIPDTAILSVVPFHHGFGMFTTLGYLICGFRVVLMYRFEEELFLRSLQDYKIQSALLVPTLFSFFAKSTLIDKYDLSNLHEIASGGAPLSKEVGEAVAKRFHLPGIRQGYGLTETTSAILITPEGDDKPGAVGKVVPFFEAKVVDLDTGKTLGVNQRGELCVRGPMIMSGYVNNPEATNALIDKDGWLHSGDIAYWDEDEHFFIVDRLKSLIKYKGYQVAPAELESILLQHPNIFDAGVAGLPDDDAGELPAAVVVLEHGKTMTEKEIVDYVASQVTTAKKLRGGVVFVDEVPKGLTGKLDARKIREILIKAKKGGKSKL
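Purified P. pyralis luciferase (10nM final) with 10uM D-luciferin and 10uM ATP (Km levels) in 50mM Tris acetate pH 7.5, 10mM Mg acetate, 0.01% Tween-20, 0.05% BSA; qHTS 6-point titration, ~60 µM downward; luminescence read.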
Luc counter: counter-screen: inhibitors of Kinase-Glo firefly luciferase; Q27757; Kinase-Glo luciferase, ATP luminescence, 8 min; Potency, µM (highest dose often 38.3 µM), for the others: at the top dose activity change, negative = inhibition, usual class: inhibitors; 200,000 tested, 0.28% active; AID 1379; also: % is scaled to controls: 0 for no effect and ±100 for the full control effect; nearly all actives have a fitted effect of over 60% in size
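Compounds were added to a substrate mix at pH 7.2 (50 mM imidazole, 10 uM ATP, within the enzyme's linear range), followed by Kinase-Glo detection reagent; luminescence was measured after 8 minutes at ambient temperature.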
ELG1 genotox: genotoxicity induction in ELG1-luciferase HEK293T cells; HEK293T ELG1-luciferase reporter, luminescence, 16 h; AID 504466; Potency, µM (titrated, usually from 46 µM), inactives show top-dose activity change, positive = activation, usual class: activators; 330,000 tested, 1.3% active; also: % of control where 0% means no effect; nearly all actives have a fitted effect of over 60% in size
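Luminescence read-out: rising ELG1-luciferase signal, reflecting elevated ELG1 protein under genetic stress, flags genotoxic compounds. Cells were treated for 16 hr at 37 °C before ONE-Glo detection.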
SMN2 splice enh: increases expression of the SMN2 splice variant; HEK293 SMN2-luciferase splicing reporter, luminescence, 30-36 h; Potency, µM (series often up to 46.1 µM), for inactives: at the top dose activity change, positive = activation, hits mostly activators; 210,000 tested, 2.8% active; AID 1458; also: % of control where 0% means no effect; nearly all actives have a fitted effect of over 55% in size
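HEK293 cells carry an SMN2 […]–luciferase reporter in which exon 7 inclusion puts luciferase in frame. Cells were plated 10-12 h before compound addition, then incubated 30-36 h at 37C. ONE-Glo luminescence was read; sodium butyrate at 4.5 mM final served as control.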
Rab9 promoter act: activators of Rab9 promoter | Potency, µM (titrated, usually from 9.22 µM), for the others: at the highest dose activation, negative = inhibition, actives largely listed as activators | 320,000 tested, 2.8% active | Huh7 Rab9 promoter-luciferase reporter, luminescence, 24 h; also: % of control where 0% means no effect; nearly all actives have a fitted effect of over 60% in size
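Huh7 cells stably carrying a Rab9 promoter-luciferase reporter, 1500 cells per well in OP-MEM I with 10% FBS, treated with compound 24 hours at 37C. Luciferase activity read by luminescence after 10 minutes with Amplite reagent.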
* = called active by the depositor; [ ] = dose if it differs, or a comment. Compounds with a hit are over-represented: about 7.5% of the library has one in this group of screens. Calls follow the shape of the dose curve; as a rule, active = well fitted curve in the direction sought with a large enough effect; inconclusive = small, poorly fitted or top-dose-only effect, or another doubt; inactive = no such curve, though single readings can be large; an effect the other way counts as inactive or inconclusive. Potency is read from the fitted curve at half-maximal effect.

Screening Cc1cccc(-c2nc3c(C#N)c[nH]n3c2NC2CCCCC2)c1 returned FLuc counter 0%.
Screening CCCN(CCC)CC(O)Cn1cc(/C=C/C(=O)c2ccc(OCC)cc2)c2ccccc21 (stereo not drawn) returned FLuc counter -18% and SMN2 splice enh -40%.
For COC(=O)c1ccc(CNC(=O)CSC2=NCCS2)cc1 the results were NPC1 prom act -1%, FLuc counter -6%, Luc counter 1%, ELG1 genotox -3%, SMN2 splice enh 9% and Rab9 promoter act 0%.
`COCCn1c(=O)c(-c2cn(C)c3ccccc23)nc2cnc(Oc3ccccc3)nc21` gave Luc counter 0% and SMN2 splice enh -4%.
COc1cccc(/C=N/NC(=O)CNC(=O)c2cccs2)c1O was read as NPC1 prom act 1%, FLuc counter 21µM*, ELG1 genotox 16% and Rab9 promoter act -8%.
`CCn1c(SCC(=O)N/N=C/c2ccccc2OCC(=O)O)nnc1-c1ccc(C)cc1` gave NPC1 prom act -5%, FLuc counter 0%, ELG1 genotox -3% and Rab9 promoter act -3%.
For COc1ccccc1CCCNC(=O)C1CCC(=O)N(Cc2ccccc2F)C1 (stereo not drawn) the results were NPC1 prom act 2.8µM*, FLuc counter 21µM*, ELG1 genotox inconclusive and Rab9 promoter act 4µM*.
`CCNC(=S)N/N=C/c1ccccc1[N+](=O)[O-]` gave NPC1 prom act 0%, FLuc counter 3%, Luc counter 3%, ELG1 genotox 0%, SMN2 splice enh 12% and Rab9 promoter act 1%.
Screening O=c1c2ccccc2nnn1-c1ccc(Br)cc1 returned NPC1 prom act 3.2µM*, FLuc counter inconclusive, ELG1 genotox inconclusive and Rab9 promoter act 2.2µM*.
Screening O=C(OCC#CCSc1nnc(-c2cccc3ccccc23)o1)c1ccco1 returned NPC1 prom act 12%, FLuc counter 3%, Luc counter -4%, ELG1 genotox 0%, SMN2 splice enh -7% and Rab9 promoter act -3%.
`Cc1ccc(C(=O)NCC(=O)NC2CCC(C)CC2)s1` (stereo not drawn) gave NPC1 prom act 0%, FLuc counter 2%, ELG1 genotox 6% and Rab9 promoter act 2%.
CS(=O)(=O)C1=NSC2=NC(=O)/C(=C\c3ccc(OS(=O)(=O)c4ccccc4)cc3)C(=N)N21 was read as NPC1 prom act 0%, FLuc counter -11%, ELG1 genotox 3% and Rab9 promoter act -2%.
Screening COc1ccc(Nc2cc(C(=O)NCc3ccccn3)c3ccccc3n2)c(OC)c1 returned NPC1 prom act 6%, FLuc counter 11µM*, Luc counter -7%, ELG1 genotox -6%, SMN2 splice enh 1% and Rab9 promoter act inconclusive.
For COc1ccc2nc(N3CCC(O)CC3)c(C#N)cc2c1 the results were NPC1 prom act 19%, FLuc counter 15µM*, Luc counter -2%, ELG1 genotox 6%, SMN2 splice enh -9% and Rab9 promoter act 5%.
For COCC(C)n1c(C)cc(C(=O)CSc2nnc(N)s2)c1C (stereo not drawn) the results were NPC1 prom act inconclusive, FLuc counter 8.5µM*, Luc counter -4%, ELG1 genotox 8.2µM*, SMN2 splice enh inconclusive and Rab9 promoter act 4µM*.
Cc1ccc(S(=O)(=O)N/N=C\c2ccc3c(c2)OCO3)c(C)c1 was read as NPC1 prom act -1%, FLuc counter -7%, ELG1 genotox 2% and Rab9 promoter act -1%.
For CCN1CCN(Cc2c(O)ccc3cc(-c4ccc(OC)cc4)c(=O)oc23)CC1 the results were FLuc counter -15%.
For Cc1ccnc(SCC(=O)c2ccc(Br)cc2)c1C#N the results were NPC1 prom act 3.5µM*, FLuc counter 21µM*, Luc counter -1%, ELG1 genotox 12%, SMN2 splice enh 14µM* and Rab9 promoter act 2.8µM*.
